From PubChem BioAssay (Tox21) come the findings set out here.

Records with an inconclusive call do not appear. Some compounds were tested as several samples or in several runs, with calls that do not always agree. Active and inactive are the calls of the source. Unless noted, calls follow the shape of the dose curve; as a rule, active = well fitted curve in the direction sought with a large enough effect in the repeat runs; inconclusive = weak or mixed curves; inactive = no such curve, though single readings can be large; an effect the other way counts as inactive or inconclusive.

Assay [1] in a line: qHTS assay to identify small molecule antagonists of the thyroid receptor (TR) signaling pathway - cell viability counter screen (AID 743064). Also: nearly all actives have a fitted effect of over 50% in size. Also: potency is read from the fitted curve at half-maximal effect. An outline of the steps: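 Plate GH3.TRE-Luc cells; incubate 4 h at 37 °C; add compound, then T3 to 1 nM final; incubate 23.5 h; add CellTiter-Fluor; incubate 30 min at 37 °C, 5% CO2; read fluorescence.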
Assay [2] has as its system thyroid hormone receptor (rat, GH3 cells). Put plainly: qHTS assay to identify small molecule agonists of the thyroid receptor (TR) signaling pathway (AID 743066; calls by dose curve).
Assay [3] addresses Estrogen receptor (Homo sapiens) (UniProt P03372). Put plainly: qHTS assay to identify small molecule antagonists of the estrogen receptor alpha (ER-alpha) signaling pathway (AID 743069; active = well fitted curve in the direction sought with a large enough effect in the signal ratio in the repeat runs, not every such curve was filed as active; the % refers to the signal ratio). An outline of the steps: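 Antagonist mode: compounds in DMSO were co-added with 17beta-estradiol to ER-alpha-bla HEK293 cells (2% charcoal-stripped serum) and left 18 h at 37C. Reporter inhibition was measured as FRET fluorescence after 2 h LiveBLAzer substrate at room temperature.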

Assay [4] in a line: qHTS assay to identify small molecule antagonists of the estrogen receptor alpha (ER-alpha) signaling pathway - cell viability counter screen (AID 743074; calls by dose curve;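 also: HEK293 cells carrying ER-alpha-UAS-bla reporter stimulated with 17beta-estradiol; nearly all actives have a fitted effect of over 45% in size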; also: potency is read from the fitted curve at half-maximal effect).
Assay [5] addresses Estrogen receptor (Homo sapiens) (UniProt P03372). Nature of the assay: qHTS assay to identify small molecule agonists of the estrogen receptor alpha (ER-alpha) signaling pathway (AID 743075; calls by dose curve;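 also: HEK293 GripTite cells with ER-alpha and UAS-driven beta-lactamase reporter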).
Assay [6] has the same target. Nature of the assay: qHTS assay to identify small molecule agonists of the estrogen receptor alpha (ER-alpha) signaling pathway using the BG1 cell line (AID 743079). Also: nearly all actives have a fitted effect of over 20% in size. Also: potency is read from the fitted curve at half-maximal effect.
A short description of assay [7]: qHTS assay to identify small molecule antagonists of the estrogen receptor alpha (ER-alpha) signaling pathway using the BG1 cell line (AID 743080; calls by dose curve;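 also: BG1 cells stimulated with 17beta-estradiol alongside compound; series mostly up to about 70 µM; nearly all actives have a fitted effect of over 25% in size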). An outline of the steps:
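After 5 days in phenol-red-free 10% charcoal-stripped FBS medium, BG1-Luc-4E2 cells were seeded, left 24 h at 37 C, co-treated with compounds and 17beta-estradiol for 21.5 h, then assayed for viability and luciferase.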

Assay [8] can be described thus: qHTS assay to identify small molecule antagonists of the estrogen receptor alpha (ER-alpha) signaling pathway using the BG1 cell line - cell viability counter screen (AID 743081).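 Also: compound given together with 17beta-estradiol as the ER stimulus; nearly all actives have a fitted effect of over 45% in size.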 Also: potency is read from the fitted curve at half-maximal effect.
Assay [9] can be described thus: qHTS assay to identify aromatase inhibitors - cell viability counter screen (AID 743084).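 Also: cells stimulated with testosterone during compound exposure; nearly all actives have a fitted effect of over 55% in size.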 Also: potency is read from the fitted curve at half-maximal effect.
Assay [10] in a line: qHTS assay to identify small molecule that activate the aryl hydrocarbon receptor (AhR) signaling pathway - cell viability counter screen (AID 743086). Also: nearly all actives have a fitted effect of over 45% in size. Also: potency is read from the fitted curve at half-maximal effect. In a few lines: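 Cytotoxicity counter screen: CellTiter-Fluor signal (30 min, 37 C) in 4000 HepG2 cells/well carrying the DRE-luciferase reporter, following 24 h compound exposure at 37 C.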
In assay [11] the target is Peroxisome proliferator-activated receptor gamma (Homo sapiens) (UniProt P37231). Nature of the assay: qHTS assay to identify small molecule agonists of the peroxisome proliferator-activated receptor gamma (PPARg) signaling pathway (AID 743094; active = well fitted activation curve with a large enough effect in the signal ratio in the repeat runs, not every such curve was filed as active; the % refers to the signal ratio). In a few lines:
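Agonism was assessed in a beta-lactamase reporter system, HEK293H cells with a stably integrated UAS-bla construct under PPARg control; the 17 h treatment at 37C preceded a 1 h room-temperature FRET substrate read.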

A further assay addresses Aromatase (Homo sapiens) (UniProt P11511). Put plainly: qHTS assay to identify aromatase inhibitors (AID 743083). Also: nearly all actives have a fitted effect of over 55% in size. Also: potency is read from the fitted curve at half-maximal effect.
The target of assay [12] is Aryl hydrocarbon receptor (Homo sapiens) (UniProt P35869). Put plainly: qHTS assay to identify small molecule that activate the aryl hydrocarbon receptor (AhR) signaling pathway (AID 743085).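 Also: HG2L7.5c1 human HepG2 liver cells with stably integrated DRE-driven firefly reporter; series mostly up to about 70 µM; nearly all actives have a fitted effect of over 15% in size.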 An outline of the steps:
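Steps: seed HepG2-AhR-luc cells; allow 5 h at 37C; pin-transfer test compound or vehicle; incubate 24 h at 37C; add viability dye (30 min, 37C) and read fluorescence; add luciferase substrate (30 min, RT) and read luminescence.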

The nature of assay [13]: qHTS assay to identify small molecule antagonists of the thyroid receptor (TR) signaling pathway (AID 743065). Also: nearly all actives have a fitted effect of over 55% in size. Also: potency is read from the fitted curve at half-maximal effect. In a few lines: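 Antagonism measured as loss of luciferase signal in GH3 cells stably carrying a TRE-luciferase reporter, co-treated with compound and T3 (1 nM final) for 23.5 h at 37 C. Viability was read in the same well by CellTiter-Fluor.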
Assay [14] is described as follows: qHTS assay for small molecule activators of the heat shock response signaling pathway - cell viability counter screen (AID 743209). Also: nearly all actives have a fitted effect of over 50% in size. An outline of the steps: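 Compounds dissolved in DMSO were added to overnight-plated HSE-bla HeLa cells and left 5 h at 37 C. Cell viability was quantified by luminescence using CellTiter-Glo.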

Sequence of Estrogen receptor (Homo sapiens) (P03372 whole entry, looked up): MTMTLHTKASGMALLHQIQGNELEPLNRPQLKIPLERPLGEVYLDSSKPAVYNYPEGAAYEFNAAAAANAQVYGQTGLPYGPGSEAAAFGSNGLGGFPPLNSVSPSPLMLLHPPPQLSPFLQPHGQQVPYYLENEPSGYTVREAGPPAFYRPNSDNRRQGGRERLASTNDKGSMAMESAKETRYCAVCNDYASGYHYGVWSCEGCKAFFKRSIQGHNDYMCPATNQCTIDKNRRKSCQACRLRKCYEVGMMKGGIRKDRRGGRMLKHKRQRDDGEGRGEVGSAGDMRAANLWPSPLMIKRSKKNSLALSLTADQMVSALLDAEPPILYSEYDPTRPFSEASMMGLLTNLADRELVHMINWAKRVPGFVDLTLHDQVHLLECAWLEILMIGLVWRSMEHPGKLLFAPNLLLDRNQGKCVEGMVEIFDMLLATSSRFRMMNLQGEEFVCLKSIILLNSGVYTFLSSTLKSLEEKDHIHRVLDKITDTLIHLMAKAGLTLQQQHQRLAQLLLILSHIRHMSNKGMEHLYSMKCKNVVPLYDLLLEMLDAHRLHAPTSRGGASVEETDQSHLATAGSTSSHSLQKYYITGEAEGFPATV
Sequence of Peroxisome proliferator-activated receptor gamma (Homo sapiens) (P37231 whole entry, looked up): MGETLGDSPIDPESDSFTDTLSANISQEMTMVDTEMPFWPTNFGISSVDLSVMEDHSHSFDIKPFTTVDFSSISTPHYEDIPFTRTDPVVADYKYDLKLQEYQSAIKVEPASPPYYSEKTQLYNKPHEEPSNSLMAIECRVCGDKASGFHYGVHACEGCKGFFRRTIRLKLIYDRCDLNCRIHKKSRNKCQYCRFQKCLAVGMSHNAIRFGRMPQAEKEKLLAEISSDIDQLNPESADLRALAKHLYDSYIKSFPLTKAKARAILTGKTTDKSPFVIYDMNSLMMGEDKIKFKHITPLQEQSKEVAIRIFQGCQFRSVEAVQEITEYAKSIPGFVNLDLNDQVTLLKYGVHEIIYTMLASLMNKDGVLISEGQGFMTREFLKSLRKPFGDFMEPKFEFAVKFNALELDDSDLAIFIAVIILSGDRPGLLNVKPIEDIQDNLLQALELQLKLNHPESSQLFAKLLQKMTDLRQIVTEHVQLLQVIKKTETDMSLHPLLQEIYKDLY
Sequence of Aromatase (Homo sapiens) (P11511 whole entry, looked up): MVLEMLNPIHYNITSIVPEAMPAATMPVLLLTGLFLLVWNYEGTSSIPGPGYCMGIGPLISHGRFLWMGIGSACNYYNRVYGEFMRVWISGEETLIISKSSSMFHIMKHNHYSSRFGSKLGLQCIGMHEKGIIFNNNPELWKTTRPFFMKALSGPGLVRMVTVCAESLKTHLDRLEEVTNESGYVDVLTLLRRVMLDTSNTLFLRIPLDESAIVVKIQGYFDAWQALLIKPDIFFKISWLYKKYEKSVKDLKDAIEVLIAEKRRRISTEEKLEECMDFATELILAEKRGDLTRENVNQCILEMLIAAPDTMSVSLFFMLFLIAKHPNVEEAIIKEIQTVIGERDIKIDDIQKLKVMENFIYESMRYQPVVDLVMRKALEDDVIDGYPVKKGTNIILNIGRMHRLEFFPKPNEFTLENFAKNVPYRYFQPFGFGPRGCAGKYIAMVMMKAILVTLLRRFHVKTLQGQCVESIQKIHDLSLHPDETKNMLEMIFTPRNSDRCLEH
Sequence of Aryl hydrocarbon receptor (Homo sapiens) (P35869 whole entry, looked up): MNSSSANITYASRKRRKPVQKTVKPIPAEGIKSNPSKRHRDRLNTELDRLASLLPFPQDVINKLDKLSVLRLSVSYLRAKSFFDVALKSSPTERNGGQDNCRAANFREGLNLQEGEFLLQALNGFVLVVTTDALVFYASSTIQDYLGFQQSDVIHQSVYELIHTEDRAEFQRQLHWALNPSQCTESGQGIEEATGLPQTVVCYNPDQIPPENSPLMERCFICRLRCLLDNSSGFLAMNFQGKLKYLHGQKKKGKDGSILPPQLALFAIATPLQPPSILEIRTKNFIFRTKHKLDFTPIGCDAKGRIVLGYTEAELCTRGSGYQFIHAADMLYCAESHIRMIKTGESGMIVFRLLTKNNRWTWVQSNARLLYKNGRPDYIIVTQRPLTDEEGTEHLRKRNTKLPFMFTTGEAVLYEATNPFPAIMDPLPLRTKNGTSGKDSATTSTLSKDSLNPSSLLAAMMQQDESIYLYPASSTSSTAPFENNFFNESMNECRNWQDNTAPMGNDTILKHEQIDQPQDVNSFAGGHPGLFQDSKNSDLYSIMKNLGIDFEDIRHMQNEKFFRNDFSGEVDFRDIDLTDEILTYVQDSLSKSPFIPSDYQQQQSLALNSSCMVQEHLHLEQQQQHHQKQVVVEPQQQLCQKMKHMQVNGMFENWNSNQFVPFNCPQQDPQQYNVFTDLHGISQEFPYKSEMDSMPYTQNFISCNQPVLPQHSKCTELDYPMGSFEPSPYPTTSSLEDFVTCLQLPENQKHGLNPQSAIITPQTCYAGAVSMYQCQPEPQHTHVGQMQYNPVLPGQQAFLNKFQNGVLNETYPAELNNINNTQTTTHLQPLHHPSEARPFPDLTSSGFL

With `CC(C)[N+]1(C)[C@@H]2CC[C@H]1CC(OC(=O)C(CO)c1ccccc1)C2` (stereo partly drawn), the Potency result in assay [1], in assay [2], in [3], in assay [4], in assay [5] and in [7] was “inactive” in each case. Moreover, the Potency entry in assay [8], in assay [9], in assay [10] and in [11] was “inactive” throughout. For the same molecule, in assay [6], the Potency is 26.6 µM (active) and inactive.
`CC(C)(S)C(=O)N[C@@H](CS)C(=O)O`: the Potency result (in assay [1]; in [4]; in assay [8]; with Aromatase (Homo sapiens); in [9]; in [12]) was “inactive” throughout. Also, the Potency result in [10] and in assay [11] was “inactive” throughout.
As for `NC(=O)c1cc[n+](CC2=C(C(=O)O)N3C(=O)[C@@H](NC(=O)C(c4ccccc4)S(=O)(=O)[O-])[C@H]3SC2)cc1` (stereo partly drawn), the Potency entry (in [1]; in assay [2]; in [4]; in assay [8]; with Aromatase (Homo sapiens); in assay [9]) was “inactive” each time. The Potency result in assay [12], in assay [10] and in [11] was “inactive” throughout.
For the molecule `CNC(=O)C[C@@H](N)C(=O)N[C@@H](C(=O)N[C@@H]1C(=O)N2[C@@H]1SC(C)(C)[C@@H]2C(=O)O)c1ccc(O)cc1`, the Potency entry in assay [1], in assay [3], in assay [4], in assay [5], in assay [6] and in [7] was “inactive” in each case. For the same molecule, the Potency entry (in assay [8]; in the assay with Aromatase (Homo sapiens); in assay [9]; in [12]; in assay [10]; in assay [11]) was “inactive” throughout.
As to `CC(C)(O/N=C(\C(=O)N[C@@H]1C(=O)N2C(C(=O)[O-])=C(C[n+]3ccccc3)CS[C@H]12)c1csc(N)n1)C(=O)O`, the Potency result in assay [1], in [2], in assay [3], in assay [5], in assay [6] and in assay [7] was “inactive” in each case. The Potency entry (in assay [8]; with Aromatase (Homo sapiens); in assay [9]; in assay [10]; in assay [11]) was “inactive” in each case.
Consider `Cc1cc(N)c2ccccc2[n+]1CCCCCCCCCC[n+]1c(C)cc(N)c2ccccc21`, for which the Potency in assay [13] is 11.4 µM (active); in assay [4], 8.11 µM (active). Moreover, the Potency entry in assay [2], in [5], in assay [12], in [10] and in [11] was “inactive” in each case.
As to `O=C(O)/C=C/C(O)c1ccc(Cl)cc1` (stereo not drawn), the Potency result (in assay [1]; in [2]; in assay [4]; in assay [8]; with Aromatase (Homo sapiens); in assay [9]) was “inactive” each time. The Potency result in assay [12], in assay [10] and in assay [11] was “inactive” each time.
In the case of `c1ccc2occc2c1`, the Potency entry in assay [13], in assay [2], in assay [3], in assay [5], in assay [6] and in assay [7] was “inactive” throughout. The Potency result in assay [8], in assay [11] and in assay [14] was “inactive” throughout. For the same molecule, the Potency (with Aromatase (Homo sapiens); in assay [9]) was 68.6 µM (active) in each case.
As for `CCN(CC)CC#CCOC(=O)C(O)(c1ccccc1)C1CCCCC1` (stereo not drawn), the Potency in assay [1] was 13.3 µM (active); in assay [8], 9.44 µM (active); in assay [9], 11.9 µM (active); in assay [10] it was 18.8 µM (active). Besides, the Potency entry (in [2]; in [4]; in the assay with Aromatase (Homo sapiens); in assay [12]) was “inactive” each time.
Turning to `O=C(O)c1cc2cc(Cc3cccnc3)ccc2o1`, the Potency result in assay [13], in assay [2], in assay [3], in assay [4], in assay [7] and in assay [8] was “inactive” each time. For the same molecule, the Potency entry (with Aromatase (Homo sapiens); in assay [9]; in [12]; in [10]; in assay [11]) was “inactive” each time. Further, the Potency in assay [6] was 18.8 µM (active).
For `CN1C(C(=O)Nc2ccccn2)C(=O)c2sc(Cl)cc2S1(=O)=O` (stereo not drawn), the Potency result in [13], in [2], in assay [3], in assay [4], in assay [5] and in assay [6] was “inactive” throughout. Also, the Potency result (in assay [7]; with Aromatase (Homo sapiens); in [9]; in assay [12]; in [10]; in [11]) was “inactive” throughout.
Consider `O=S(=O)(O)CC(S)CS` (stereo not drawn), for which the Potency entry (in [1]; in [2]; in assay [4]; in assay [8]; in the assay with Aromatase (Homo sapiens); in assay [9]) was “inactive” in each case. For the same molecule, the Potency entry in assay [12], in [10] and in [11] was “inactive” throughout.
In the case of `CCCCC[C@H](O)/C=C/[C@@H]1[C@@H](C/C=C\CCCC(=O)O)[C@@H](O)C[C@H]1O`, the Potency entry (in [1]; in assay [4]; in [8]; with Aromatase (Homo sapiens); in assay [9]; in assay [12]) was “inactive” throughout. Also, the Potency result in assay [10] and in assay [11] was “inactive” throughout. In assay [6], the Potency is 29.8 µM (active).
